SMILES strings stand for the structures.

This experiment relates to Trichuris muris adult worms. Kind of experiment: mean motility score (Paragon pixel variance) of adult worms (arbitrary units); higher = more motile worms, i.e. less anthelmintic effect; extreme values may be limits of the assay. The settings on record: 100 µM; 24 h. The procedure, abridged: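 Single adult Trichuris muris worms, recovered from infected NOD SCID mice, were exposed to drug at 100 μM (1% v/v DMSO) in 100 μL RPMI-1640 with antibiotics in 96-well plates for 24 h at 37°C and 5% CO2. The plates were then filmed on an automated phenotyping platform. The motility score was calculated through Paragon pixel-variance analysis and averaged across replicate wells, with three worms in three wells per drug on three separate occasions.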
In the case of `C[C@@H]1[C@H](O)[C@@H](C)/C=C/C=C/C=C/C=C/C=C/C=C/C=C/[C@H](O[C@@H]2O[C@H](C)[C@@H](O)[C@H](N)[C@@H]2O)C[C@@H]2O[C@](O)(C[C@@H](O)C[C@@H](O)[C@H](O)CC[C@@H](O)C[C@@H](O)CC(=O)O[C@H]1C)C[C@H](O)[C@H]2C(=O)O` [amphotericin B], the mean motility score was 656. On to `Cc1ccc(Nc2nccc(N(C)c3ccc4c(C)n(C)nc4c3)n2)cc1S(N)(=O)=O` [pazopanib], for which the mean motility score came to 1830. Regarding `Cl.N=C(N)NC(=O)c1nc(Cl)c(N)nc1N` [amiloride hydrochloride], the mean motility score came out at 2260. For `CCCc1cc(O)nc(S)n1` [propylthiouracil], the mean motility score was 3720. Turning to `CC(=O)O` [acetic acid], the mean motility score came out at 2710.

As for `CC(=O)N1CCN(c2ccc(OC[C@@H]3CO[C@@](Cn4ccnc4)(c4ccc(Cl)cc4Cl)O3)cc2)CC1` [ketoconazole], the mean motility score was found to be 1360. Consider `CN(C)CC/C=C1/c2ccccc2Sc2ccc(Cl)cc21` [chlorprothixene], for which the mean motility score worked out at 5. Take `C#Cc1cccc(Nc2ncnc3cc(OCCOC)c(OCCOC)cc23)c1` [erlotinib]: the mean motility score came to 1720.

Turning to `CCCc1nc(C)c2c(=O)nc(-c3cc(S(=O)(=O)N4CCN(CC)CC4)ccc3OCC)[nH]n12` [vardenafil], the mean motility score is 2160. `CS(=O)(=O)OCCCCOS(C)(=O)=O` [busulfan] had a mean motility score of 3180. In the case of `COC(=O)C1=C(C)NC(C)=C(C(=O)OCCN2CCN(C(c3ccccc3)c3ccccc3)CC2)C1c1cccc([N+](=O)[O-])c1.Cl` (centres undefined) [manidipine hydrochloride], the mean motility score stood at 1540.

In the case of `COCCOC(=O)C1=C(C)NC(C)=C(C(=O)OC(C)C)C1c1cccc([N+](=O)[O-])c1` (centres undefined) [nimodipine], the mean motility score stood at 112. In turn, `CCCc1nc(C(C)(C)O)c(C(=O)OCc2oc(=O)oc2C)n1Cc1ccc(-c2ccccc2-c2nnn[nH]2)cc1` [olmesartan medoxomil] gave a mean motility score of 3650. As for `CCCNCC(O)COc1ccccc1C(=O)CCc1ccccc1` (centres undefined) [propafenone], the mean motility score came out at 1050. The molecule `CN1CCN(CCOc2cc(OC3CCOCC3)c3c(Nc4c(Cl)ccc5c4OCO5)ncnc3c2)CC1` [saracatinib] registered a mean motility score of 1640. Consider `CCn1nc(C(=O)O)c(=O)c2cc3c(cc21)OCO3` [cinoxacin], for which the mean motility score was 1110. As for `NS(=O)(=O)c1cc(Cl)c(Cl)c(S(N)(=O)=O)c1` [dichlorphenamide], the mean motility score was found to be 752.

`CN(C)[C@@H]1C(O)=C(C(N)=O)C(=O)[C@@]2(O)C(O)=C3C(=O)c4c(O)cccc4[C@@](C)(O)[C@H]3[C@H](O)[C@@H]12` [oxytetracycline] yielded a mean motility score of 2120. In the case of `CC(CCc1ccc(O)cc1)NCCc1ccc(O)c(O)c1` (centres undefined) [dobutamine], the mean motility score is 2870. On to `CN(C/C=C/C#CC(C)(C)C)Cc1cccc2ccccc12` [terbinafine], for which the mean motility score turned out to be 4560. On to `COc1c2ccoc2cc2oc(=O)ccc12` [bergapten], for which the mean motility score turned out to be 3090. Consider `OCCN1CCN(CCCN2c3ccccc3Sc3ccc(Cl)cc32)CC1` [perphenazine], for which the mean motility score is 175.

As for `CN(CCOc1ccc(CC2SC(=O)NC2=O)cc1)c1ccccn1` (centres undefined) [rosiglitazone], the mean motility score amounted to 603. `CCCCc1oc2ccccc2c1C(=O)c1cc(I)c(OCCN(CC)CC)c(I)c1` [amiodarone] gave a mean motility score of 2080.

For the origin of these results see the supplement of paper PMC10503962.
